# Reference: PubChem BioAssay (NCATS)
# Records with an inconclusive call do not appear. Entries that show only a call come without a potency. A number with no mark means an inactive call. Activity calls are given as the source filed them. Unless noted, calls come from the whole dose curve; as a rule, active = well fitted curve in the direction sought with a large enough effect; inconclusive = small, poorly fitted or top-dose-only effect, or another doubt; inactive = no such curve, though single readings can be large; an effect the other way counts as inactive or inconclusive.
# Key:
# [1] = qHTS for Inhibitors of Plasmodium falciparum (GB4) proliferation (AID 504315); note: nearly all actives have a fitted effect of over 50% in size; note: potency is the fitted concentration of half-maximal effect; conditions: P. falciparum GB4 in erythrocytes, SYBR Green DNA, 72 h; series mostly up to 6.7 µM
# Summary of the method: (§1)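 Erythrocytes infected with P. falciparum line (0.3% parasitemia, 2.5% hematocrit final) incubated with compounds 72 h at 37 °C, 5% CO2; SYBR Green lysis buffer added, fluorescence read next day. Normalized to 0.29 uM artemisinin and DMSO.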
# [2] = qHTS for Inhibitors of Plasmodium falciparum (7G8) proliferation (AID 504316); note: nearly all actives have a fitted effect of over 65% in size; note: potency is the fitted concentration of half-maximal effect; conditions: P. falciparum 7G8 in erythrocytes, SYBR Green DNA, 72 h; series mostly up to 6.7 µM
# Summary of the method: as §1
# [3] = qHTS for Inhibitors of Plasmodium falciparum (HB3) proliferation (AID 504318); note: nearly all actives have a fitted effect of over 60% in size; note: potency is the fitted concentration of half-maximal effect; conditions: P. falciparum HB3 in erythrocytes, SYBR Green DNA, 72 h; series mostly up to 7.21 µM
# Summary of the method: as §1
# [4] = qHTS for Inhibitors of Plasmodium falciparum (CP250) proliferation (AID 504320); conditions: P. falciparum CP250 in erythrocytes, SYBR Green DNA, 72 h; series mostly up to 6.7 µM
# Summary of the method: as §1
# [5] = biological target: Atrial natriuretic peptide receptor 1 (Homo sapiens) (UniProt P16066); experiment: Natriuretic polypeptide receptor (hNpr1) antagonism - Pilot CMLD screen (AID 1347052; calls by dose curve;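 note: HEK293 cells with hNpr1 stimulated by hNppA peptide at 0.1 nM; cGMP level read as GloSensor luciferase luminescence after agonist stimulation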); conditions: HEK293 hNpr1 GloSensor cGMP luminescence, ANP-stimulated; series mostly up to 9.22 µM
# [6] = biological target: Cytochrome P450 2C9 (Homo sapiens) (UniProt P11712); experiment: qHTS Assay for Inhibitors and Substrates of Cytochrome P450 2C9 (AID 883); conditions: recombinant CYP2C9, luciferin-H luminescence, 60 min; series mostly up to 57.1 µM; note: nearly all actives have a fitted effect of over 60% in size
# Summary of the method: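 Turnover of Luciferin-H (100uM, KM) by 10nM human CYP2C9 was measured over 60 min at 37C with NADPH regeneration; inhibitors and some substrates reduce luminescence. Data normalized to sulphaphenazole 57uM.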
# [7] = biological target: Cytochrome P450 3A4 (Homo sapiens) (UniProt P08684); experiment: qHTS Assay for Inhibitors and Substrates of Cytochrome P450 3A4 (AID 884); conditions: recombinant CYP3A4, Luciferin-PPXE luminescence; series mostly up to 57.1 µM; note: nearly all actives have a fitted effect of over 50% in size
# Summary of the method: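 20 nM human CYP3A4 with 25 uM Luciferin-PPXE (at KM) in 200 mM KPO4, preincubated 10 min with compound; NADPH regeneration started a 60 min RT reaction. Luciferin detected by luminescence, normalized to 57 uM ketoconazole as full inhibition.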
# [8] = biological target: Cytochrome P450 2D6 (Homo sapiens) (UniProt P10635); experiment: qHTS Assay for Inhibitors and Substrates of Cytochrome P450 2D6 (AID 891); conditions: recombinant CYP2D6, luciferin-ME EGE luminescence; series mostly up to 57.1 µM;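 note: luciferin methyl ether substrate demethylated by CYP2D6 with NADPH regeneration; nearly all actives have a fitted effect of over 60% in size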
# Summary of the method: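 Human CYP2D6 (5 nM) with 30 uM Luciferin-ME EGE (at Km) in 100 mM KPO4, compound preincubated 10 min, then NADPH regeneration system for 60 min at room temperature. Luciferin read by luminescence; normalized to 1.43 uM quinidine.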
# [9] = biological target: Cytochrome P450 2C19 (Homo sapiens) (UniProt P33261); experiment: qHTS Assay for Inhibitors and Substrates of Cytochrome P450 2C19 (AID 899); conditions: recombinant CYP2C19, luciferin-H EGE luminescence; series mostly up to 57.1 µM; note: nearly all actives have a fitted effect of over 60% in size
# Summary of the method: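 Reactions contain 5nM enzyme, 10uM Luciferin-H EGE (KM) and 50mM KPO4; compound preincubates 10 min at 37C, NADPH regeneration starts turnover for 60 min. Luminescence after detection reagent gives activity.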
# Atrial natriuretic peptide receptor 1 (Homo sapiens), sequence (P16066 whole entry, looked up): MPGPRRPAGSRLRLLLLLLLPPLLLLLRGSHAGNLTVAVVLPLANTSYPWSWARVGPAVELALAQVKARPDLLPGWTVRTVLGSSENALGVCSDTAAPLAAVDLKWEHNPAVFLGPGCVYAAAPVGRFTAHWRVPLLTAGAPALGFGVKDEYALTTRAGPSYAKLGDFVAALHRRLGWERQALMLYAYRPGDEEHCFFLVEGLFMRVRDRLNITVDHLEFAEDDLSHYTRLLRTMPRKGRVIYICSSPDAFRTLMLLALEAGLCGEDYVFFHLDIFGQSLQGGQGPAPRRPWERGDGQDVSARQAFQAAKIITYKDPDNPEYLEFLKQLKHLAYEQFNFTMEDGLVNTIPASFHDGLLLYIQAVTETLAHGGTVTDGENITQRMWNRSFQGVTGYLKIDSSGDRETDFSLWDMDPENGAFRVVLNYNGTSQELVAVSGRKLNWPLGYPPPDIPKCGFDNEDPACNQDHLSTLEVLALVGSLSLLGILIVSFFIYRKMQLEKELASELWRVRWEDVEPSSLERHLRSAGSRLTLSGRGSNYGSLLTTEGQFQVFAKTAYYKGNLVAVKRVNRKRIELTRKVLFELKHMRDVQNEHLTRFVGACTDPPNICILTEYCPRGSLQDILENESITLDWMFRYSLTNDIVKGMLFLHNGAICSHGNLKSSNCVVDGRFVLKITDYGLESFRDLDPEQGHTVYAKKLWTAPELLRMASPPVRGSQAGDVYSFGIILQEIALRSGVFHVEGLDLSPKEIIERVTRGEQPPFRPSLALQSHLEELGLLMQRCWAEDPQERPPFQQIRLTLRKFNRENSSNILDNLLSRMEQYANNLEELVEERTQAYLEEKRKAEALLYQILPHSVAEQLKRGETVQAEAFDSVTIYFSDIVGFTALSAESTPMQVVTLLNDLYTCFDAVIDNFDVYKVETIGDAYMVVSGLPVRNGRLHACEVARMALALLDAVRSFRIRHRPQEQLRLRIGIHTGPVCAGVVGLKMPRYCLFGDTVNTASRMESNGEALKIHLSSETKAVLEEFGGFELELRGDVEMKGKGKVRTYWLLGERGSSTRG
# Cytochrome P450 3A4 (Homo sapiens), sequence (P08684 whole entry, looked up): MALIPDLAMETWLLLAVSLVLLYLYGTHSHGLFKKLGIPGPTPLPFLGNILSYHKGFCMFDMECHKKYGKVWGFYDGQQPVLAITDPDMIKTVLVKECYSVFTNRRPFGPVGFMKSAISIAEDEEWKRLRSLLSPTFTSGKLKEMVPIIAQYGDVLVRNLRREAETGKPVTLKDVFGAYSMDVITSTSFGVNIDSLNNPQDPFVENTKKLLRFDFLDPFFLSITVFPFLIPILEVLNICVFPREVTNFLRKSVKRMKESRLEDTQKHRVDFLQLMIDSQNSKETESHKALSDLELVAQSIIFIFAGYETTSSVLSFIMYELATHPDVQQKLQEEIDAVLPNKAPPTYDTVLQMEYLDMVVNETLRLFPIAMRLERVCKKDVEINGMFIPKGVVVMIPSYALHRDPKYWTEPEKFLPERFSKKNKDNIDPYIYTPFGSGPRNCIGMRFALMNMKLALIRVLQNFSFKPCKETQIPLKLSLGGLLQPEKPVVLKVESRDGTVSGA
# Cytochrome P450 2C9 (Homo sapiens), sequence (P11712 whole entry, looked up): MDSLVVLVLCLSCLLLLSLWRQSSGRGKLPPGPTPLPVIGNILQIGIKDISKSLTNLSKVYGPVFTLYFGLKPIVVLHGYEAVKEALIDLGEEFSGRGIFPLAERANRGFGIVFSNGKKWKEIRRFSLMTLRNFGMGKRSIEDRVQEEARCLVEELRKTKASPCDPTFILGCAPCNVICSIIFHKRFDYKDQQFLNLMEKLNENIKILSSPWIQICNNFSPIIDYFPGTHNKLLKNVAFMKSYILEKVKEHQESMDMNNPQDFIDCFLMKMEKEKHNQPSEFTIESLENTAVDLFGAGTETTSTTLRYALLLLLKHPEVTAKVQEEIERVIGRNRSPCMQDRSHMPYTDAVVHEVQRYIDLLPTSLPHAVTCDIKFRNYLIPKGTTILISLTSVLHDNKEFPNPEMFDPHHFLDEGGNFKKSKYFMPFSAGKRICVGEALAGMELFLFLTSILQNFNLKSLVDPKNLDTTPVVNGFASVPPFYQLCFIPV
# Cytochrome P450 2D6 (Homo sapiens), sequence (P10635 whole entry, looked up): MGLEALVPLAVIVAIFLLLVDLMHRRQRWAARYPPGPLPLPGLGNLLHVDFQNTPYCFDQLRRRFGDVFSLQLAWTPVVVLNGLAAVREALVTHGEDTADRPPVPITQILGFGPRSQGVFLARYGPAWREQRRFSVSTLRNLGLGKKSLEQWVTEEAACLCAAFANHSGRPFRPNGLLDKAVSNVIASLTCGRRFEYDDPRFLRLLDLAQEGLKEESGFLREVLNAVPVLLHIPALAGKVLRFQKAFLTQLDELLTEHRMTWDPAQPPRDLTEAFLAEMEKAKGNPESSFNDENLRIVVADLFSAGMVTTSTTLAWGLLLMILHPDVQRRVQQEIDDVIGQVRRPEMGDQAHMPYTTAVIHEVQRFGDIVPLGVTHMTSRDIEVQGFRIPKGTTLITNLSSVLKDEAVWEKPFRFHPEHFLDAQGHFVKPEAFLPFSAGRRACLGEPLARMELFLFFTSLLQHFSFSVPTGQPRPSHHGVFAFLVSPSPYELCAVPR
# Cytochrome P450 2C19 (Homo sapiens), sequence (P33261 whole entry, looked up): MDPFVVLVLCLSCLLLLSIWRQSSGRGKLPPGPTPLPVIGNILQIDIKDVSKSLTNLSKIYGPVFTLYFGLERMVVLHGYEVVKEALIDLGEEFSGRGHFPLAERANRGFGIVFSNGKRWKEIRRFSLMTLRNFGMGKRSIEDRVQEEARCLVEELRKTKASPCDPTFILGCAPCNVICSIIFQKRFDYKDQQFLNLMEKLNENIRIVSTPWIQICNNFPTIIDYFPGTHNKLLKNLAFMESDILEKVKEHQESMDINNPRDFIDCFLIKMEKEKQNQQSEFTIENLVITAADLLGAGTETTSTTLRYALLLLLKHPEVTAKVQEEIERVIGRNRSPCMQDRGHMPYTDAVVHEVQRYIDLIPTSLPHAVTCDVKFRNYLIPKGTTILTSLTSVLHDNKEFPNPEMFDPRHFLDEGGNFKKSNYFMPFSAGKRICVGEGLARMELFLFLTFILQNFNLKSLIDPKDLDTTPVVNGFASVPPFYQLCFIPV
SMILES,Potency [1],Potency [2],Potency [3],Potency [4],Potency [5],"activity change, negative = inhibition [6]","activity change, negative = inhibition [7]","activity change, negative = inhibition [8]","activity, negative = inhibition [9]"
C[C@@H]1CC[C@H]2C(=O)N(Cc3ccccc3)C[C@@H](O)CN2[C@@H]1c1cccc(Br)c1,inactive,inactive,inactive,inactive,inactive,,,,
COc1ccc(O[C@H]2C=C[C@@H](c3ccccc3)O[C@H]2COC(=O)CCC(C)=NO[C@@H]2O[C@H](COC(C)=O)[C@@H](OC(C)=O)[C@H](OC(C)=O)[C@@H]2OC(C)=O)cc1,inactive,inactive,inactive,inactive,inactive,,,,
Cc1cc(C)c2c(c1)CO[C@H]([C@H](O)CO)[C@H]2C=Cc1ccccc1,inactive,inactive,inactive,inactive,inactive,,,,
CC1(C)O[C@H]2OC([C@H](O)CON3C(=O)c4ccccc4C3=O)[C@H](O)[C@@H]2O1 (some centres undefined),inactive,inactive,inactive,inactive,inactive,,,,
COCCN1C(=O)C2=C(C1=O)C1N(C)c3ccccc3[C@@]13C[C@@H](CO)N(C(=O)CCC(=O)OC)C3=N2 (some centres undefined),inactive,inactive,inactive,inactive,inactive,,,,
COC(=O)CC=C1c2ccccc2OC[C@@H](OC)[C@H]1C,inactive,inactive,inactive,inactive,inactive,,,,
CC(C)[C@@H](OCc1ccccc1)[C@H](C)C=NOC[C@@H](O)COCc1ccco1,inactive,inactive,inactive,inactive,inactive,,,,
CCN(CCNC(=O)[C@H]1C=C(OC)C(=O)C[C@@H]2c3ccccc3C[C@]12C)C(C)=O,inactive,inactive,inactive,inactive,inactive,,,,
CCN1C(=O)NC(c2cccc(F)c2)C(C(C)=O)=C1C (centres undefined),inactive,inactive,inactive,inactive,inactive,,,,
C=CCC(Nc1ccc(OC)cc1)C(=O)OCC (centres undefined),inactive,inactive,inactive,inactive,inactive,,,,
COC(=O)[C@@]1(Cc2ccccc2-c2ccco2)C=C[C@H](C)[C@@H](c2ccccc2)N1C(=O)C(F)(F)F,inactive,inactive,inactive,inactive,inactive,,,,
CNc1ccccc1C(=O)OCC(C)=O,inactive,inactive,inactive,inactive,inactive,24.8% [at 11.4 µM],-11.5% [at 11.4 µM],9.06% [at 11.4 µM],-17.8% [at 11.4 µM]
C[C@]12O[C@@H]1[C@@H](O)C(Br)=C(CO)[C@@H]2O,inactive,inactive,inactive,inactive,inactive,,,,
N#Cc1ccc2c(c1)C[C@]1(c3ccsc3)OC3=C(C(=O)OC4(CCCCC4)C3)[C@H]2O1,inactive,inactive,inactive,inactive,inactive,,,,
CC(C)(C)Nc1oc(-c2ccccc2)nc1-c1ccccc1,inactive,inactive,inactive,inactive,inactive,,,,
COC(=O)C(C(C)=O)C1c2ccccc2C=C(C)N1C(=O)OC (centres undefined),inactive,inactive,inactive,inactive,inactive,,,,
C=C(C)C(=O)OC[C@@H]1CN2[C@H](c3ccc(Br)cc3)[C@H](C)CC[C@H]2C(=O)O1,inactive,inactive,inactive,inactive,inactive,,,,
O=C1[C@@H]2[C@H]3[C@H](O)[C@H](O)CC(=NOC[C@@H](O)COCc4ccco4)[C@H]3CC[C@H]2C(=O)N1c1ccc(F)cc1F,inactive,inactive,inactive,inactive,inactive,,,,
CC1(OC(=O)CCc2ccccc2)C(=O)C=C2C=C(c3ccsc3)OC=C2C1=O (centres undefined),inactive,inactive,inactive,inactive,inactive,,,,
COC(=O)C1=C[C@]2(c3ccccc3C[C@H](OC)[C@@H]2C)[C@H]2C=C[C@H]1C2,inactive,inactive,inactive,inactive,inactive,,,,
N#CCCn1cnc2c1NC=NC2Cl (centres undefined),inactive,inactive,inactive,inactive,inactive,,,,
CCN1C(=NCc2cccc(C(F)(F)F)c2)NC(c2cccs2)C(C(=O)OC)=C1C (centres undefined),inactive,inactive,inactive,inactive,inactive,,,,
COc1cc(C(CC2=CCCCC2)NC(=O)C(F)(F)F)cc(OC)c1OC (centres undefined),inactive,inactive,inactive,inactive,inactive,,,,
CCN1C(=NCCCOC(C)C)NC(c2ccccc2)C(C(=O)OC)=C1C (centres undefined),inactive,inactive,inactive,inactive,inactive,,,,
CCCCC1=CC2=C(c3ccco3)C(=O)C(C)(OC(=O)c3ccc(OC)cc3)C(=O)C2=CN1Cc1ccc(OC)cc1 (centres undefined),inactive,inactive,inactive,inactive,inactive,,,,

SMILES,Potency [1],Potency [2],Potency [3],Potency [4],Potency [5],"activity change, negative = inhibition [6]","activity change, negative = inhibition [7]","activity change, negative = inhibition [8]","activity, negative = inhibition [9]"
COc1cccc(CO[C@H]2C=C[C@@H](c3ccccc3)O[C@H]2CBr)c1,inactive,inactive,inactive,inactive,inactive,,,,
CC(C)(C)c1ccc(O[C@@H]2[C@H](O)CO[C@H]2C=CC#Cc2ccccc2)cc1,inactive,inactive,inactive,inactive,inactive,,,,
CCCCC1=CC2=C(c3ccco3)C(=O)C(C)(OC(=O)c3ccc(OC)cc3)C(=O)C2=CN1CCN1CCOCC1 (centres undefined),inactive,inactive,inactive,inactive,inactive,,,,
C=CCOC(=O)N[C@H](c1ccccc1)[C@H](C)C=CCC(=O)OC,inactive,inactive,inactive,inactive,inactive,,,,
COc1ccc(C2=CC3=C(Br)C(=O)C(C)(OC(=O)c4ccc(Cl)nc4)C(=O)C3=CO2)cc1 (centres undefined),inactive,inactive,inactive,inactive,inactive,,,,
C=CCN(C)C1=NC(c2ccccc2)C(C(=O)OC)=C(C)N1CCOC (centres undefined),inactive,inactive,inactive,inactive,inactive,,,,
CCCC[C@]12Cc3cc(OC)c(OC)cc3[C@H](O1)C1=C(CC3(CCCCC3)OC1=O)O2,inactive,inactive,inactive,inactive,inactive,,,,
C=CCOC(=O)N[C@H](C[N+](=O)[O-])c1ccccc1,inactive,inactive,inactive,inactive,inactive,,,,
COC(=O)C1=C(C(=O)OC)[C@@H]2N(C)c3ccc(OC)cc3[C@@]23C[C@@H](C(=O)OC)N(C(=O)NCCBr)C3=N1,2130 nM (active),,2130 nM (active),,inactive,,,,
CC(C)=CCCC(C)=CCON=C1C[C@@H](O)[C@@H](O)[C@@H]2[C@H]3C(=O)N(c4ccc(F)cc4F)C(=O)[C@@H]3CC[C@H]12,inactive,,inactive,inactive,inactive,,,,
CC#C[C@H](C)[C@@H](OCOC)[C@H](C[C@H](C)Cc1cc(Br)cc(OCc2ccccc2)c1OC)OC,1510 nM (active),,1690 nM (active),,inactive,,,,
CCCCc1nc2c(c3c1C[C@H](C)OC3)CN(S(=O)(=O)c1ccccc1C(=O)OC)CC2,inactive,inactive,,inactive,inactive,,,,
COc1ccc2c(c1)O[C@H](c1ccc3c(c1)OCO3)[C@@H](OC(=O)NCCOc1ccccc1)C2=O,inactive,inactive,,inactive,inactive,,,,
COc1ccc2c(c1)c(CC(=O)NCc1ccc3c(c1)OCO3)c(C)n2C(=O)c1ccc(Cl)cc1,inactive,inactive,,inactive,inactive,,,,
CC(C)=CCN1C(=O)[C@]2(O[C@H](COc3ccccc3)CC3=CCCC32)c2c(Br)cccc21 (some centres undefined),1900 nM (active),,1900 nM (active),,inactive,,,,
COc1cccc([C@@H]2Oc3ccc(OC)cc3C[C@@H]2OC(=O)N[C@H]2CCCc3ccccc32)c1,inactive,1510 nM (active),,inactive,inactive,,,,
COC(=O)CCCC1=CC2=C(c3ccccc3)C(=O)C(C)(OC(=O)C3CCCC3)C(=O)C2=CN1c1ccc(OC)cc1 (centres undefined),inactive,inactive,,inactive,inactive,,,,
C=CC1=C2C=C(C3CC3)N(CCCOC(C)C)C=C2C(=O)C(C)(OC(=O)c2ccco2)C1=O (centres undefined),inactive,inactive,,inactive,inactive,,,,
C#CCN1C(=O)[C@]2(O[C@H](C)CC3=CCCC32)c2c(Br)cccc21 (some centres undefined),inactive,inactive,,inactive,inactive,,,,
COC(=O)C=P(c1ccccc1)(c1ccccc1)c1ccccc1,inactive,inactive,,inactive,inactive,,,,
C[C@H]1C=CCC(=O)N[C@@H](c2ccc3ccccc3c2)[C@@H](C)C=CCC(=O)N[C@@H]1c1ccc2ccccc2c1,inactive,,inactive,inactive,inactive,,,,
CCc1cc2c(nc1CC)CCN(CCC(C)=NOC[C@@H](O)[C@H]1O[C@@H]3OC(C)(C)O[C@H]3[C@@H]1O)C2,inactive,1690 nM (active),,inactive,inactive,,,,
COC(=O)C(C(=O)OC)[C@H]1c2ccccc2[C@@H]2C(=C[C@@H](C)[C@H]3C(=O)N(c4ccccc4)C(=O)[C@H]32)N1C(=O)OC,inactive,inactive,,inactive,inactive,,,,
COC(=O)N[C@H](C(C(=O)OC)=C(C)NCc1ccccc1)c1cccc(C)c1,inactive,inactive,,inactive,inactive,,,,
COc1ccc(O[C@H]2C=C[C@@H](c3ccccc3)O[C@H]2CON=C2c3cc(OC)ccc3O[C@H](c3cccc(OC)c3)[C@H]2O)cc1,inactive,1690 nM (active),,inactive,inactive,,,,
